In PubChem BioAssay (EPA / NIEHS):
The source made the active and inactive calls. The calls were made as follows: active = hit-call score of the fitted dose curve at least 0.9, where 1 is the maximum; inactive = score below 0.9.

What was measured:
[1] = ATG_E_Box_CIS: Attagene CIS-FACTORIAL HepG2 Assay for human Enhancer Box (E-box) (AID 2282936); conditions: HepG2 E-box cis-reporter transcription, actives raise or lower the signal
Outline: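 In this cell-based setup, HepG2 cells bearing transfected promoter-driven reporter units were exposed to chemicals for 24 h; reporter transcripts were amplified, 6-FAM-labelled, cut with HpaI and sized by capillary electrophoresis.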

[2] = ATG_M_61_CIS: Attagene CIS-FACTORIAL HepG2 Assay for M61 Transcription Factor (Internal Marker) (AID 2282937); conditions: HepG2 Attagene CIS-FACTORIAL M61 internal marker reporter; actives raise or lower the signal
Outline: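 Readout: fluorescent reporter mRNA fragments resolved by capillary electrophoresis after RT-PCR. Transiently transfected human HepG2 cells carried MRTU constructs reporting endogenous TF activity; 24 h chemical exposure; gain or loss of signal fitted relative to DMSO.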

[3] = ATG_M_19_CIS: Attagene CIS-FACTORIAL HepG2 Assay for M19 Transcription Factor (Internal Marker) (AID 2282939); conditions: HepG2 Attagene CIS-FACTORIAL M19 internal marker reporter; actives raise or lower the signal
Outline: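 Internal marker readout, fitted in both directions against DMSO, from HepG2 cells carrying transfected cis-element reporter constructs; RT-PCR and capillary electrophoresis of reporter mRNA after 24 h exposure.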

[4] = ATG_Ets_CIS: Attagene CIS-FACTORIAL HepG2 Assay for human Erythroblast Transformation Specific (ETS) (AID 2282941); conditions: HepG2 ETS cis-reporter transcription, actives raise or lower the signal
Outline: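 Cis-regulated reporter mRNA induction in HepG2 (transient transfection), 24 h exposure, RT-PCR plus capillary electrophoresis detection; DMSO serves as negative control and baseline.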

[5] = molecular target: Hepatocyte nuclear factor 3-beta (Homo sapiens) (UniProt Q9Y261); experiment: ATG_FoxA2_CIS: Attagene CIS-FACTORIAL HepG2 Assay for human Forkhead box A2 (FOXA2) (AID 2282942); conditions: HepG2 cis-reporter transcription factor activity, 24 h; actives raise or lower the signal
Hepatocyte nuclear factor 3-beta (Homo sapiens), sequence (Q9Y261 whole entry, looked up): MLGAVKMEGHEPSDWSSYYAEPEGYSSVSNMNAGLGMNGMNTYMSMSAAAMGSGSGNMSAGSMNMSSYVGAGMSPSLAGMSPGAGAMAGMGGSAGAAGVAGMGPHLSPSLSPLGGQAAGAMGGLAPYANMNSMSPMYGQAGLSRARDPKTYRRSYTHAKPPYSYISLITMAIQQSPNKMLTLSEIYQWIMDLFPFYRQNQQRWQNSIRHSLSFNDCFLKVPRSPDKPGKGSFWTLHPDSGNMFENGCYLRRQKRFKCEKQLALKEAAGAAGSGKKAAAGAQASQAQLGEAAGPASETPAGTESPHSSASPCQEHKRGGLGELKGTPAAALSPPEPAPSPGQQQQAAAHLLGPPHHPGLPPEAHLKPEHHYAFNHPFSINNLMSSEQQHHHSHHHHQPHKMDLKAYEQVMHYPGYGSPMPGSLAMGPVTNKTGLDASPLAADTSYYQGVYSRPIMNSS
Outline: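 Readout: fluorescent reporter transcripts resolved by capillary electrophoresis after RT-PCR. Transiently transfected HepG2, 24 h compound exposure, endogenous TF activity at cis promoter elements. Gain or loss of signal fitted relative to DMSO.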

[6] = ATG_FoxO_CIS: Attagene CIS-FACTORIAL HepG2 Assay for human Forkhead box O (FoxO) (AID 2282943); conditions: HepG2 Attagene cis-reporter, FoxO element, mRNA; actives raise or lower the signal
Outline: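 HepG2 cells transiently transfected with cis-element-driven reporter units report endogenous FoxO activity. After 24 h chemical exposure, reporter mRNA quantified by RT-PCR, fluorescent labeling, HpaI digestion and capillary electrophoresis; bidirectional fit versus DMSO.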

[7] = ATG_GATA_CIS: Attagene CIS-FACTORIAL HepG2 Assay for human GATA Binding Protein (AID 2282944); conditions: HepG2 GATA cis-element reporter, Attagene multiplex mRNA; actives raise or lower the signal
Outline: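 Reporter transcripts from a GATA cis-regulated unit, among multiplexed reporters in transfected HepG2 cells, were measured by RT-PCR with capillary electrophoresis after 24 h dosing. Induction or loss scored relative to DMSO.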

[8] = ATG_GLI_CIS: Attagene CIS-FACTORIAL HepG2 Assay for human Zinc Finger Protein GLI1 (AID 2282945); conditions: HepG2, Attagene cis-factorial reporter mRNA, GLI element; actives raise or lower the signal
Outline: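 Transiently transfected HepG2 cells report endogenous transcription factor activity via cis-element-driven reporter units. After 24 h compound exposure, reporter mRNA was measured by RT-PCR with capillary electrophoresis; bidirectional fitting against DMSO baseline.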

[9] = ATG_ERE_CIS: Attagene CIS-FACTORIAL HepG2 Assay for Estrogen Response Element (ERE) (AID 2282940); conditions: HepG2 ERE cis-reporter, Attagene RNA transcript; actives raise or lower the signal
Outline: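 After 24 h compound treatment, RNA from transfected HepG2 cells was reverse-transcribed, reporter cDNA PCR-amplified, FAM-labelled, HpaI-cut and resolved by capillary electrophoresis. ERE-driven cis reporter transcripts reflect endogenous factors; gain or loss scored against DMSO.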

[10] = ATG_EGR_CIS: Attagene CIS-FACTORIAL HepG2 Assay for human Early Growth Response 1 (EGR1) (AID 2282938); conditions: HepG2 Attagene CIS-FACTORIAL EGR reporter mRNA; actives raise or lower the signal
Outline: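 Read-out: fluorescent reporter-mRNA fragments resolved by capillary electrophoresis after RT-PCR, 24 h post-dose in transiently transfected HepG2. Endogenous transcription-factor activity reported via cis-element-regulated reporter units; gain or loss fitted relative to DMSO.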

Measured: AC50

CCCCOCCOC(C)=O
not listed: [9] | [10]
inactive: all other assays above

COP(=O)(OC)OC
not listed: [10]
inactive: all other assays above

COc1ccc(OC)c(C=O)c1
not listed: [6] | [10]
inactive: all other assays above

O=C(CCl)CCl
active: [1] 30.1 µM | [4] 39.1 µM | [6] 46.3 µM
not listed: [10]
inactive: all other assays above

CC(=O)c1cc(C(C)(C)C)cc2c1CCC2(C)C
active: [10] 37.9 µM | [5] 147 µM | [8] 143 µM
not listed: [3] | [9]
inactive: all other assays above

COP(=O)(OC)O/C(=C\Cl)c1cc(Cl)c(Cl)cc1Cl
active: [8] 130 µM
not listed: [3] | [9] | [10]
inactive: all other assays above

CC(=O)OC(c1ccccc1)C(Cl)(Cl)Cl (stereo not drawn)
not listed: [3] | [9]
inactive: all other assays above

ClC1(Cl)C2(Cl)C3(Cl)C4(Cl)C(Cl)(Cl)C5(Cl)C3(Cl)C1(Cl)C5(Cl)C24Cl (stereo not drawn)
not listed: [3] | [6] | [10]
inactive: all other assays above

O=C1CCCN1
not listed: [3] | [10]
inactive: all other assays above

CC(=[OH+])/C=C(/C)[O-].CC(=[OH+])/C=C(/C)[O-].CC(=[OH+])/C=C(/C)[O-].[Al]
not listed: [3] | [10]
inactive: all other assays above

CCCCC(CC)CO[N+](=O)[O-] (stereo not drawn)
not listed: [9] | [10]
inactive: all other assays above

CC(C)C1CCC(Cc2ccc(Cl)cc2)C1(O)Cn1cncn1 (stereo not drawn)
not listed: [3] | [6] | [9]
inactive: all other assays above

OCC(O)CCl (stereo not drawn)
not listed: [10]
inactive: all other assays above

Cc1ccccc1N
not listed: [9] | [10]
inactive: all other assays above

ClCCBr
not listed: [6] | [10]
inactive: all other assays above

COc1cc(OC)nc(NC(=O)NS(=O)(=O)c2ncccc2C(=O)N(C)C)n1
not listed: [6] | [10]
inactive: all other assays above

COc1cc2c(cc1OC)[C@@]13CCN4CC5=CCO[C@H]6CC(=O)N2[C@H]1[C@H]6[C@H]5C[C@H]43
not listed: [3] | [10]
inactive: all other assays above

Nc1ccc(-c2ccc(N)c(Cl)c2)cc1Cl
not listed: [3] | [6] | [9]
inactive: all other assays above
